For orientation: inhibition means how much of the control response was suppressed.

The whole screen tested about 2,400 compounds, of which about 1,800 (75%) were called active. So high a share suggests a set chosen from earlier hits. These entries were drawn from the full list. A number with no mark means an inactive call.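 How the source made its calls: active means inhibition above the primary screen limit, the mean inhibition of all tested compounds plus 3 SD (cut at about 25% in these data); inactive means the rest.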

This assay has as its system tRNA 2'-phosphotransferase TPT1 [Candida albicans SC5314]. Nature of the assay: Candida albicans TPT1 inhibitors, confirmation, biochemical, fluorescence polarization, triplicate (AID 2149). The note with it: recombinant caTPT1, fluorescence polarization, RNase T1 coupled; at 5 µM; active compounds read high. On the technique in general: In fluorescence polarisation assays a small probe gives low polarisation when free and higher when bound to something large.
With `O=C1CC(=O)N(Cc2ccccc2)C(=O)N1CCCCCCN1C(=O)CC(=O)N(Cc2ccccc2)C1=O`, the inhibition was 25.7% (active).
Then `CC/C(=N\NC(=O)c1ccccc1O)c1c(O)n(Cc2ccccc2)c(=O)[nH]c1=O`, with 21.9%; and `O=C1NC(=O)N(Cc2ccco2)C(=O)/C1=C\c1cccn1CCOc1ccccc1`, with 6.57%; and `COc1ccccc1N=Nc1c(O)[nH]c(=S)[nH]c1=O`, with 64.9% (active).
Then `CCN1C(=O)C(=Cc2c(C)n(CC(=O)NCC3CCCO3)c3ccccc23)C(=O)N(CC)C1=S` (centres undefined), with 18.6%.
Take `CCCCC(=O)N/N=C/c1c(O)n(CC)c(=S)n(CC)c1=O`: the inhibition was 98.8% (active).
Then `COc1ccc(N2C(=O)/C(=C/c3ccco3)C(=O)NC2=S)cc1`, with 27.9% (active); and `O=C1NC(=O)N(Cc2ccco2)C(=O)/C1=C\c1ccc(-c2ccc(F)cc2)o1`, with 11.4%.
For `CC(C)n1c(=O)c(C=Nc2ccc(Br)cc2)c(O)n(Cc2ccco2)c1=O`, the inhibition is 17.1%.

(Values after PubChem BioAssay AID2149 (The Scripps Research Institute Molecular Screening Center, 2009).)
